Assay results as given in the supplement of paper PMC8975748.
Structures can show the parent of a compound that is named as a salt.

The molecules below were run on Saccharomyces cerevisiae BY4741 SeMeCo community (assay: z-score of subpopulation abundance vs DMSO median, subpopulation auxotrophic for HU; higher = larger share of this subpopulation than in DMSO controls). Conditions: 10 µM; 24 h; SM minimal medium; subpopulation (auxotrophy): HU.
Description: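 Fluorescent four-plasmid SeMeCo (self-establishing metabolically cooperating S. cerevisiae BY4741 community; plasmids pH-mRuby2, pL-mWasabi, pU-eCFP, pM-TagRFP657) was grown 24 h in minimal SM medium with each Selleck FDA-approved drug at 10 µM in 384-well plates. Cells were fixed and imaged by high-content confocal microscopy. For each auxotrophic subpopulation (and the prototroph), a z-score gives the deviation from the DMSO vehicle-control population median.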

Row | SMILES | z-score of subpopulation abundance
1 | COc1cc2c(cc1OC)C1CC(=O)C(CC(C)C)CN1CC2 (stereo not given) [Tetrabenazine (Xenazine)] | -1.24
2 | CCOC(=O)Nc1ccc(NCc2ccc(F)cc2)cc1N [Retigabine] | -0.59
3 | CCC1=C[C@H]2CN3CCc4c([nH]c5ccccc45)[C@](C(=O)OC)(C2)[C@H]13 [Catharanthine] | -0.39
4 | CN1[C@@H]2CC[C@H]1C[C@@H](OC(=O)C(CO)c1ccccc1)C2 (stereo not given in full) [Atropine sulfate monohydrate] | 0.23
5 | CN[C@@H]1[C@@H](O)[C@@H](O[C@@H]2[C@@H](O)[C@H](O[C@H]3O[C@H]([C@@H](C)O)[C@@H](O)[C@H](O)[C@H]3N)[C@@H](N)C[C@H]2N)OC[C@]1(C)O [Geneticin (G418 Sulfate)] | -0.46
6 | NC(=O)CN1CCCC1=O [Piracetam] | 0.46
7 | CC(C)=CCOc1c2occc2cc2ccc(=O)oc12 [Imperatorin] | 0.85
8 | CC[C@H]1CN2CC[C@]3(C(=O)Nc4ccccc43)[C@@H]2C[C@@H]1/C(=C\OC)C(=O)OC [Rhynchophylline] | 0.35
9 | COc1ccc2c3c([nH]c2c1)C(C)=NCC3 [Harmaline] | -7.98
10 | Cc1cc(O)ccc1Cl [Chlorocresol] | -1.07
11 | Nc1ccncc1 [4-Aminopyridine] | 0.52
12 | Oc1cc(Cl)ccc1Oc1ccc(Cl)cc1Cl [Triclosan] | 0.43
13 | CC[C@H]1[C@@H]2C[C@H]3[C@@H]4N(C)c5ccccc5[C@]45C[C@@H]([C@@H]2[C@H]5O)N3[C@@H]1O [Ajmaline] | -0.28
14 | C[CH2][Hg][S]c1ccccc1C(=O)[O-].[Na+] [Thimerosal] | 6.59
15 | C=CCN1C[C@H](C(=O)N(CCCN(C)C)C(=O)NCC)C[C@@H]2c3cccc4[nH]cc(c34)C[C@H]21 [Cabergoline] | 0.39
16 | C=C[C@H]1CN2CC[C@H]1C[C@H]2[C@H](O)c1ccnc2ccccc12 [Cinchonidine] | -0.45
17 | CC(NC(C)(C)C)C(=O)c1cccc(Cl)c1 (stereo not given) [Amfebutamone (Bupropion) HCl] | -0.9
18 | CCN1CC2(OC(=O)c3ccccc3NC(C)=O)CCC(OC)C34C1C(CC23)C1(O)CC(OC)C2CC4C1(O)C2OC (stereo not given) [Lappaconitine] | 0.26
19 | C[N+]1(C)[C@@H]2C[C@@H](OC(=O)[C@H](CO)c3ccccc3)C[C@H]1[C@@H]1O[C@@H]12 [Methscopolamine] | 0.7
20 | C=C(C)[C@H]1Cc2c(ccc3c2O[C@@H]2COc4cc(OC)c(OC)cc4[C@@H]2C3=O)O1 [Rotenone (Barbasco)] | 1.02

Row | SMILES | z-score of subpopulation abundance
21 | COc1ccc2[nH]cc(CCN)c2c1 [5-Methoxytryptamine] | 0.53
22 | C[C@H]1O[C@H](O[C@H]2[C@H](O)[C@@H](O)[C@@H](O)[C@H](O)[C@@H]2O)[C@@H](N)C[C@@H]1NC(=N)C(=O)O [Kasugamycin hydrochloride] | -0.33
23 | CCCN1C[C@H](CSC)C[C@@H]2c3cccc4[nH]cc(c34)C[C@H]21 [Pergolide Mesylate] | -0.93
24 | C=CC[C@]1(O)CC[C@H]2[C@@H]3CCC4=CC(=O)CCC4=C3C=C[C@@]21C [Altrenogest] | -1.33
25 | C[C@@H]1CC[C@H]2[C@@H](C)C(=O)O[C@@H]3O[C@@]4(C)CC[C@@H]1[C@]32OO4 [Artemisinin] | 0.58
26 | N#Cc1nn(-c2c(Cl)cc(C(F)(F)F)cc2Cl)c(N)c1[S+]([O-])C(F)(F)F (stereo not given) [Fipronil] | -0.37
27 | Oc1cccc2cccnc12 [8-Hydroxyquinoline] | -1.16
28 | CN(C)[C@@H]1C(=O)C(C(N)=O)=C(O)[C@@]2(O)C(=O)C3=C(O)c4c(O)cccc4[C@@](C)(O)[C@H]3C[C@@H]12 [Tetracycline HCl] | -0.3
29 | NCC(O)c1ccc(O)cc1 (racemic) [(+,-)-Octopamine HCl] | 0.29
30 | CC1(C)SC2C(N)C(=O)N2C1C(=O)O (stereo not given) [6-Aminopenicillanic acid] | 0.4
31 | COC(=O)C1=CCCN(C)C1 [Arecoline HBr] | 0.06
32 | CNC1CC(N)C(O)C(OC2OC(CO)C(O)C3OC4(OC(C(N)CO)C(O)C(O)C4O)OC23)C1O (stereo not given) [Hygromycin B] | -0.07
33 | CC[C@@H](C(N)=O)N1CCCC1=O [Levetiracetam] | -0.75
34 | CCN(CC)CCOC(=O)C(O)(c1ccccc1)c1ccccc1 [Benactyzine hydrochloride] | 1.62
35 | O=c1cccc2n1C[C@@H]1CNC[C@H]2C1 [Cytisine] | -0.56
36 | CCOC(=O)Nc1ccc(NCc2ccc(F)cc2)cc1N [Retigabine 2HCl] | -0.49
37 | CCCCCCCCCCCCCCCC[n+]1ccccc1 [Cetylpyridinium Chloride] | 16.1
38 | CCN(C)C(=O)Oc1cccc([C@H](C)N(C)C)c1 [Rivastigmine Tartrate] | -0.86
39 | NCCc1c[nH]c2ccc(O)cc12 [Serotonin HCl] | -0.18
40 | CC[C@@]1(O)C(=O)OCc2c1cc1n(c2=O)Cc2cc3ccccc3nc2-1 [Camptothecin] | -0.74
